One may read the AC50 as the concentration giving half of the maximal activity seen.

Activity calls are given as the source filed them. How the source made its calls: active means hit-call score of the fitted dose curve at least 0.9, where 1 is the maximum; inactive means score below 0.9.

The nature of the experiment: ATG_PBREM_CIS: Attagene CIS-FACTORIAL HepG2 Assay for human Phenobarbital-responsive Enhancer Module (PBREM) (AID 2282955). The following applies: HepG2 PBREM cis-reporter, Attagene multiplexed transcription; actives raise or lower the signal. Here is the method:
ATG_CIS is a cell-based, multiplexed-readout assay that uses HepG2, a human liver cell line, with measurements taken at 24 hours after chemical dosing in a 24-well plate.ATG_PBREM_CIS is one of 52 assay component(s) measured or calculated from the ATG_CIS assay. It is designed to make measurements of mRNA induction, a form of inducible reporter, as detected with fluorescence intensity signals by Reverse transcription polymerase chain reaction (RT-PCR) and Capillary electrophoresis technology.Data from the assay component ATG_PBREM_CIS was analyzed into 1 assay endpoint. This assay endpoint, ATG_PBREM_CIS, was analyzed with bidirectional fitting relative to DMSO as the negative control and baseline of activity. Using a type of inducible reporter, measures of mRNA for gain or loss-of-signal activity can be used to understand the reporter gene at the transcription factor-level as they relate to the gene NR1I3. Furthermore, this assay endpoint can be referred to as a primary readout, because this assay has produced multiple assay endpoints where this one serves a reporter gene function. To generalize the intended target to other relatable targets, this assay endpoint is annotated to the nuclear receptor intended target family, where the subfamily is non-steroidal.
Human liver HepG2 cells are transiently transfected with multiple reporter transcription units (MRTUs) in 6-well plates using FuGene 6 reagent (Roche; 3 ml FuGene/1 mg DNA). The MRTU constructs are regulated by a cis-regulating element (promoter). […] A major difference between the CIS and TRANS system is that in CIS activities of endogenous TFs are measured, whereas the TRANS assay evaluates changes in activities of exogenous, chimeric NR-Gal4 proteins. […] At the end of 24 hour incubation, total RNA was isolated using TriZol reagent (Invitrogen). The isolated RNA is then reverse-transcribed using oligo(dT) primer and Mo-MLV reverse transcriptase (Invitrogen) with DNAse I (Ambion) treatment for 30 min. The one-tenth of the produced cDNA was amplified by PCR using Taq DNA polymerase (Invitrogen) and two reporter sequence-specific primers. The PCR products were fluorescently labeled by primer extension with 6-arboxyfluorescein (6-FAM) 5'-labeled reporter sequence-specific primer (2 min at 95 C, 20 s at 68 C and 10 min at 72 C) and these products were digested with 5U of HpaI (New England Biolabs) for 2h at 37 C. The fragments were purified using Qiaquick PCR columns (Qiagen), analyzed on an ABI 3130xL genetic analyzer (Applied Biosystems) with peak positions identified by using a set of X-rhodamine (ROX)-labeled MapMarker1000 molecular weight standards (BioVentures). The raw capillary electrophoresis data was processed using Attagraph software (Attagene).
For the molecule `CCCCCCCCN1CCCC1=O`, the outcome was inactive. In the case of `CC(C)(CO)[C@@H](O)C(=O)NCCC(=O)O`, the result was inactive. Same read-out and setting: the result for `C=CCOC(=O)CCCCCC` reads “inactive”; that for `COc1cc([C@@H]2c3cc4c(cc3[C@@H](O[C@@H]3O[C@@H]5CO[C@@H](C)O[C@H]5[C@H](O)[C@H]3O)[C@H]3COC(=O)[C@H]23)OCO4)cc(OC)c1O`, “inactive”; that for `O=C(O)c1ccc(O)cc1`, “inactive”. As to `CC(C)Nc1nc(N)nc(Cl)n1`, the outcome was inactive. On the same count and under the same terms, the entry for `C=C(C)C(=O)OCCOC1CC2CC1C1C=CCC21` (stereo not given) is “inactive”.

Turning to `CCCCCCCCc1ccc(S(=O)(=O)O)cc1`, the concentration at half-maximal activity (AC50) is 99.5 µM (active). As for `O=Cc1ccccc1S(=O)(=O)O`, the result was inactive. With `FC(F)(F)COCC(F)(F)F`, the result was inactive. Still for that read-out and setting: the result for `c1ccc2[nH]cnc2c1` reads “inactive”; that for `CCCC[P+](CCCC)(CCCC)CCCC`, “inactive”.

With `Oc1ccc2cc(SSc3ccc4cc(O)ccc4c3)ccc2c1`, the result was inactive. Consider `CCCC(C)=O`, for which the outcome was inactive. As to `CCN(CCC#N)c1ccc(N=Nc2ccc([N+](=O)[O-])cc2)cc1`, the outcome was inactive. Regarding `CCCC(O)C(O)CO` (stereo not given), the result was inactive. As for `O=C1OC(=O)c2c(Br)c(Br)c(Br)c(Br)c21`, the outcome was inactive. As for `CC(C)OCCO`, the result was inactive. As to `CC(C)C[C@H](NC(=O)OCC1c2ccccc2-c2ccccc21)C(=O)O`, the outcome was inactive. Same read-out and setting: the result for `CCC(C)S` (stereo not given) reads “inactive”.

As for `CCCCCCC(C)(C)S`, the outcome was inactive. Regarding `C=CC(=C)CCCC(C)(C)OC(C)=O`, the outcome was inactive. For `C=CC(=O)OCCCC`, the result was inactive. For the molecule `OC[C@H]1O[C@@H]2O[C@H]3[C@H](O)[C@@H](O)[C@@H](O[C@H]4[C@H](O)[C@@H](O)[C@@H](O[C@H]5[C@H](O)[C@@H](O)[C@@H](O[C@H]6[C@H](O)[C@@H](O)[C@@H](O[C@H]7[C@H](O)[C@@H](O)[C@@H](O[C@H]8[C@H](O)[C@@H](O)[C@@H](O[C@H]9[C@H](O)[C@@H](O)[C@@H](O[C@H]1[C@H](O)[C@H]2O)O[C@@H]9CO)O[C@@H]8CO)O[C@@H]7CO)O[C@@H]6CO)O[C@@H]5CO)O[C@@H]4CO)O[C@@H]3CO`, the result was inactive. In the case of `COc1ccccc1N=Nc1c(S(=O)(=O)O)cc2cc(S(=O)(=O)O)cc(NC(C)=O)c2c1O`, the outcome was inactive. In the case of `CC(=O)C1(C)CC2=C(CCCC2(C)C)CC1C` (stereo not given), the AC50 is 100 µM (active).

For `CC(CN=Cc1ccccc1O)N=Cc1ccccc1O` (stereo not given), the outcome was inactive.

As for `CCCCCCCC(=O)OCCCCCC`, the result was inactive.

Consider `CCOC(=O)C(C#N)=C(c1ccccc1)c1ccccc1`, for which the AC50 is 2.07 µM (active).

With `CCCC1O[C@@H]2C[C@H]3[C@@H]4CCC5=CC(=O)C=C[C@]5(C)[C@H]4[C@@H](O)C[C@]3(C)[C@]2(C(=O)CO)O1` (stereo not given in full), the outcome was inactive.

As for `O=C(O)CCCCCCCCC(=O)O`, the outcome was inactive. As to `CC(=O)O[C@H]1C[C@@H]2CC[C@@]1(C)C2(C)C`, the result was inactive.

In the case of `COc1ccc(CCO)cc1`, the outcome was inactive. Turning to `CCCCCC(C)=O`, the outcome was inactive. As for `COc1cc(C(C)C)ccc1C`, the result was inactive.

For `C=Cc1ccncc1`, the result was inactive.

In the case of `Cc1cc(=O)oc2cc(N(C)C)ccc12`, the AC50 is 100 µM (active). With `O=C1CCCC=CCCCCCCCCCC1`, the result was inactive. As to `C/C=C(\C)C(=O)OCCc1ccccc1`, the result was inactive. Turning to `CCc1ccc(O)c(OC)c1`, the outcome was inactive.

The values above are taken from PubChem BioAssay (EPA / NIEHS).
